# Experimental data as given in the supplement of paper PMC11732987, “Enantioselective OTUD7B fragment discovery through chemoproteomics screening and high-throughput optimisation” (Communications Chemistry, 2025).
# Unmarked numbers belong to inactive results.
# How the values were obtained:
# Assay in all cases: log2 ratio of Biotin-Ahx-Ub-VS probe labelling (fragment/DMSO); higher = less target engagement (more negative = stronger competition), active = hit call of the paper (q ≤ 0.05, log2 ratio ≤ -1)
# Conditions in all cases: compound concentration: 200 uM; treatment time: 3 h
# USP19 = biological target: T1, USP19 (UniProt O94966)
# T1 sequence (whole entry): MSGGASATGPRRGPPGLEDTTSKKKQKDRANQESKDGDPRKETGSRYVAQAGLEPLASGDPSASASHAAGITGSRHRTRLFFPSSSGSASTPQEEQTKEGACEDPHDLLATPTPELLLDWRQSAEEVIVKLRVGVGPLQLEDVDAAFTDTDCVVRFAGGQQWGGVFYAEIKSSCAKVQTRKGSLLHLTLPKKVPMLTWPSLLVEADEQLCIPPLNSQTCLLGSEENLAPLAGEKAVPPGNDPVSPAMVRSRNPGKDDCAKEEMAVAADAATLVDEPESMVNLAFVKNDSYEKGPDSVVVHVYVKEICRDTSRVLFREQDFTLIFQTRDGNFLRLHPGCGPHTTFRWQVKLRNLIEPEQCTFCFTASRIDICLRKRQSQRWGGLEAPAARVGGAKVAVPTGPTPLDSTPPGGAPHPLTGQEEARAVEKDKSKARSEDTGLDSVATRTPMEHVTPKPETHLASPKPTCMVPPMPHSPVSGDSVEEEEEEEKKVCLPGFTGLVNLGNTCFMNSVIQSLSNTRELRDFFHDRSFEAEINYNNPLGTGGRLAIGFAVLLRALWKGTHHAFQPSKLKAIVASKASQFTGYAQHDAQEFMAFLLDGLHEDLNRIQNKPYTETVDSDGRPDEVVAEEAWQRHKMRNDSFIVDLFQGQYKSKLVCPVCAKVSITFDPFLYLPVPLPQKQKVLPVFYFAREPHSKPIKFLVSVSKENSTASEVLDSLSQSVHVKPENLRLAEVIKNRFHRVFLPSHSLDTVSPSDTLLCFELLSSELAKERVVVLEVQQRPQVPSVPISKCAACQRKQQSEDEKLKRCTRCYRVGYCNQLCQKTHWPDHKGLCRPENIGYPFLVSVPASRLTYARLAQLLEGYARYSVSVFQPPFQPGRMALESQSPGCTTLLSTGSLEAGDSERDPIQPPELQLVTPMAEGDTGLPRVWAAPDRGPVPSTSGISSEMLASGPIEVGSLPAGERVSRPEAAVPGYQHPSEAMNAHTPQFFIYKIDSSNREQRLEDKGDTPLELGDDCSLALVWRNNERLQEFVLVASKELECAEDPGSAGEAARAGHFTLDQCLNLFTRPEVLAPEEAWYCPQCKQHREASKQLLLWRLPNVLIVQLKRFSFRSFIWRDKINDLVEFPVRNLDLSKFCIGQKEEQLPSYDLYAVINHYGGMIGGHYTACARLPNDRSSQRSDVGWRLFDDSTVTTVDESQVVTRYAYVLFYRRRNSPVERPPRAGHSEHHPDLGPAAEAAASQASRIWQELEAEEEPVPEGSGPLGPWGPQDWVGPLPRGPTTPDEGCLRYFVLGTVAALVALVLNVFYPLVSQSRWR
# In short: (§1)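 Each value is an average log2 ratio of fragment to vehicle, tested by unpaired t-test. The underlying Spectronaut label-free quantities were global-median-normalised, and only proteins with ≥2 unique peptides were included. Triplicate HEK293T lysate samples (495 µg) were exposed to fragment at 200 µM or vehicle for 3 h, then to Biotin-Ahx-Ub-VS at 0.5 µM final for 1 h, before NeutrAvidin enrichment of labelled DUBs, LysC and trypsin digestion, and diaPASEF LC-MS/MS.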
# USP22 = biological target: T2, USP22 (UniProt Q9UPT9)
# T2 sequence (whole entry): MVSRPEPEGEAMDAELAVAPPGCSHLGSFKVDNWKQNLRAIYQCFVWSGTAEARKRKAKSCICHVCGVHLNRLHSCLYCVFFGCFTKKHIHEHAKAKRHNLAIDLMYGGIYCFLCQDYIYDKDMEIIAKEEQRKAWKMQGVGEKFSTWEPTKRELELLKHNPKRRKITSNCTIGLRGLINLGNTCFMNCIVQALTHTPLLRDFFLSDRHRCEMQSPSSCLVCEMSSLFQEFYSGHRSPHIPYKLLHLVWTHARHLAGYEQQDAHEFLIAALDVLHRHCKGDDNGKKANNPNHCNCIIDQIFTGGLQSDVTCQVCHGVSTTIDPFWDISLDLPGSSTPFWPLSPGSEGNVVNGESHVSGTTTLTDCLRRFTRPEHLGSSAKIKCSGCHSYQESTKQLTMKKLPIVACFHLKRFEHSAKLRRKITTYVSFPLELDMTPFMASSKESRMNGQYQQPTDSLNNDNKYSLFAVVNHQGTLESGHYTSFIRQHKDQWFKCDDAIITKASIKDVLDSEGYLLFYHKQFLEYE
# In short: as §1
# USP24 = USP24 (UniProt Q9UPU5)
# Sequence of USP24 (Q9UPU5 whole entry): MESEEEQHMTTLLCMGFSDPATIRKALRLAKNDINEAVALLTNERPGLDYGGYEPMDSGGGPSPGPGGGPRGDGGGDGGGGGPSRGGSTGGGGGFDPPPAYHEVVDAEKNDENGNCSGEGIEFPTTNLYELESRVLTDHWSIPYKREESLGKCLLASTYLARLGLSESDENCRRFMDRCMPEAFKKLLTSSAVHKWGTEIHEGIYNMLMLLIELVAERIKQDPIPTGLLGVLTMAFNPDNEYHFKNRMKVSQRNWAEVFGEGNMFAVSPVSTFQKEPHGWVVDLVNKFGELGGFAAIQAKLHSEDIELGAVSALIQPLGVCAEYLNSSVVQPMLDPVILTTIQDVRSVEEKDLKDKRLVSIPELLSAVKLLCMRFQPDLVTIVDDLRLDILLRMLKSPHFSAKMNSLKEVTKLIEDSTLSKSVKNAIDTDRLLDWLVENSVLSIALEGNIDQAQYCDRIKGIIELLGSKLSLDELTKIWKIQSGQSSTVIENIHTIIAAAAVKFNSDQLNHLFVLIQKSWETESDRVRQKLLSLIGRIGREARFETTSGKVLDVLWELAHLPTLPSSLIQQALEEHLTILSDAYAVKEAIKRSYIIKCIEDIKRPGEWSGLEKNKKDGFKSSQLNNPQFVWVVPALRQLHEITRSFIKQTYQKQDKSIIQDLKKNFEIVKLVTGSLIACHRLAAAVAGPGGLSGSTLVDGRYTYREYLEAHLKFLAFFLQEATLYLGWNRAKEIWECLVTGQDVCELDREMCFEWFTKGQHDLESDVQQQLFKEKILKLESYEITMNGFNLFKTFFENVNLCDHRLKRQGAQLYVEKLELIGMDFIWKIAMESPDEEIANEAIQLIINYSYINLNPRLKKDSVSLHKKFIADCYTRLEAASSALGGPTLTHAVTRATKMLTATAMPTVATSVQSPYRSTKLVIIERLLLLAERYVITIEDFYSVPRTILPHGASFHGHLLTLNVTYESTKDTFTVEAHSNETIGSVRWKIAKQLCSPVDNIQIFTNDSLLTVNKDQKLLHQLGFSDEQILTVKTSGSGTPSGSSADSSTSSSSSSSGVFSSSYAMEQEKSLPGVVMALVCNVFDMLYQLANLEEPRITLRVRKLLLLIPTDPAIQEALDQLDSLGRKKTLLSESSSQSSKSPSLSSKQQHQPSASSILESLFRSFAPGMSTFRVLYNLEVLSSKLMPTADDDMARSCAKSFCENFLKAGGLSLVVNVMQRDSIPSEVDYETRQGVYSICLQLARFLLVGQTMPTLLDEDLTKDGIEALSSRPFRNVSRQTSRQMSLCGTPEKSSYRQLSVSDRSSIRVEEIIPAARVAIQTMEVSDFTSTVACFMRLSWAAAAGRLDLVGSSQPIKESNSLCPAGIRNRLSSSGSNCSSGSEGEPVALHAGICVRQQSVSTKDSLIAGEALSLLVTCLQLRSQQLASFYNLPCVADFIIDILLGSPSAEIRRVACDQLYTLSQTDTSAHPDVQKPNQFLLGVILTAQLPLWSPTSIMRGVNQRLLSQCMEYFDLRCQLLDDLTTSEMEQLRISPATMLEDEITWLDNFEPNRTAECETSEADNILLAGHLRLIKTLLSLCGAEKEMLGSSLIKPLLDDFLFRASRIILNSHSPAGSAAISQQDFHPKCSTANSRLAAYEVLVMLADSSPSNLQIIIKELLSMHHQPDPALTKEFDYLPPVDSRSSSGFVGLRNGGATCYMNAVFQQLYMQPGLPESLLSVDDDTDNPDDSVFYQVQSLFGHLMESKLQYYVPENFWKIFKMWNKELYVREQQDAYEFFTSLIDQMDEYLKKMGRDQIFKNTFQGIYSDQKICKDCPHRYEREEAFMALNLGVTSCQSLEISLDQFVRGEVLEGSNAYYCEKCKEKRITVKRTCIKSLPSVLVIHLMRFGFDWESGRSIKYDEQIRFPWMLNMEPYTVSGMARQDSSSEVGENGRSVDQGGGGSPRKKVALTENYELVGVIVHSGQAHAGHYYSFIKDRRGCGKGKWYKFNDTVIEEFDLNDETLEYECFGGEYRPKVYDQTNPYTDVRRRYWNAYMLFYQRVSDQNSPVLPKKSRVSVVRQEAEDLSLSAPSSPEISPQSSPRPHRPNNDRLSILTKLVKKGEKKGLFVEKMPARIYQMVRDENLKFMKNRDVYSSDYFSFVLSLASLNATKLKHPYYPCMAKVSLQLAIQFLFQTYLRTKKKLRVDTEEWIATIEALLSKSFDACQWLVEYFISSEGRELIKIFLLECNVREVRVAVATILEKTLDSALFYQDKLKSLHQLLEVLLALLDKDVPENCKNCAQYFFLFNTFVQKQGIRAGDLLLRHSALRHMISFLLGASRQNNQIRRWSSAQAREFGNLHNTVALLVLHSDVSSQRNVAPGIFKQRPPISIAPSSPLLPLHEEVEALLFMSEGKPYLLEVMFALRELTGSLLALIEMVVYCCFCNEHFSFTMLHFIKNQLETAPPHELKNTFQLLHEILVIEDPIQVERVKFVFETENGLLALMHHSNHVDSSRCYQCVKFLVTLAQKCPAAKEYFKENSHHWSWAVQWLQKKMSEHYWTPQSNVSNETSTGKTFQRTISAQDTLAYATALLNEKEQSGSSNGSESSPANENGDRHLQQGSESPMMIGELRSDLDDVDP
# In short: as §1
# USP25 = biological target: T3, USP25 (UniProt Q9UHP3)
# T3 sequence (whole entry): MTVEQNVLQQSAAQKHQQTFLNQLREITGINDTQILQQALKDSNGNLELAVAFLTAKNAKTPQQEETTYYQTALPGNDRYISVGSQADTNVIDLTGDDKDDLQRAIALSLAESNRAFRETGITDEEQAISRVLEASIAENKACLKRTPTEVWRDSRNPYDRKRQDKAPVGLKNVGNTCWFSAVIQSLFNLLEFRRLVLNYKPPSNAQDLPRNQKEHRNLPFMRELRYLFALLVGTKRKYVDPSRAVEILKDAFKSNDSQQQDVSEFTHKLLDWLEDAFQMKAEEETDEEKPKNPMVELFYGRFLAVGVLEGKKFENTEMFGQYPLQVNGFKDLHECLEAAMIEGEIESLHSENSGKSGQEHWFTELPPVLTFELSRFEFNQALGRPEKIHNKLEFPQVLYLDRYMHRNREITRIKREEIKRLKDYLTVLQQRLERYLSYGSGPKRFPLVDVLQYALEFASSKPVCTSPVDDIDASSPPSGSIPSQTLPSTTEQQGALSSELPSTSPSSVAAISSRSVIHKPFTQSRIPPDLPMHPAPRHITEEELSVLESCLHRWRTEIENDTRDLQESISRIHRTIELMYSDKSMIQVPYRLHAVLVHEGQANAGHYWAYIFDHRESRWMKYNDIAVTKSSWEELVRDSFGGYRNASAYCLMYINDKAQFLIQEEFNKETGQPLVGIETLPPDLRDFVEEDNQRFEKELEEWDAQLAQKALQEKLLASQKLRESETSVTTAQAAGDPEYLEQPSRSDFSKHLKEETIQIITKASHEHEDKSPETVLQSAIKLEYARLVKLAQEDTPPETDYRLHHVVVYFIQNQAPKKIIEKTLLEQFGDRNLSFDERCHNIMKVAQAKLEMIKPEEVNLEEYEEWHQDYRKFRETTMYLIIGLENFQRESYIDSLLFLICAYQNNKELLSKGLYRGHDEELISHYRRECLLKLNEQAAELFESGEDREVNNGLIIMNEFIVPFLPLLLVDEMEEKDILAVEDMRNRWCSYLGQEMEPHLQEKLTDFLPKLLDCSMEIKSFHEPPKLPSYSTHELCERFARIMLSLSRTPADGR
# In short: as §1
# USP28 = biological target: T4, USP28 (UniProt Q96RU2)
# T4 sequence (whole entry): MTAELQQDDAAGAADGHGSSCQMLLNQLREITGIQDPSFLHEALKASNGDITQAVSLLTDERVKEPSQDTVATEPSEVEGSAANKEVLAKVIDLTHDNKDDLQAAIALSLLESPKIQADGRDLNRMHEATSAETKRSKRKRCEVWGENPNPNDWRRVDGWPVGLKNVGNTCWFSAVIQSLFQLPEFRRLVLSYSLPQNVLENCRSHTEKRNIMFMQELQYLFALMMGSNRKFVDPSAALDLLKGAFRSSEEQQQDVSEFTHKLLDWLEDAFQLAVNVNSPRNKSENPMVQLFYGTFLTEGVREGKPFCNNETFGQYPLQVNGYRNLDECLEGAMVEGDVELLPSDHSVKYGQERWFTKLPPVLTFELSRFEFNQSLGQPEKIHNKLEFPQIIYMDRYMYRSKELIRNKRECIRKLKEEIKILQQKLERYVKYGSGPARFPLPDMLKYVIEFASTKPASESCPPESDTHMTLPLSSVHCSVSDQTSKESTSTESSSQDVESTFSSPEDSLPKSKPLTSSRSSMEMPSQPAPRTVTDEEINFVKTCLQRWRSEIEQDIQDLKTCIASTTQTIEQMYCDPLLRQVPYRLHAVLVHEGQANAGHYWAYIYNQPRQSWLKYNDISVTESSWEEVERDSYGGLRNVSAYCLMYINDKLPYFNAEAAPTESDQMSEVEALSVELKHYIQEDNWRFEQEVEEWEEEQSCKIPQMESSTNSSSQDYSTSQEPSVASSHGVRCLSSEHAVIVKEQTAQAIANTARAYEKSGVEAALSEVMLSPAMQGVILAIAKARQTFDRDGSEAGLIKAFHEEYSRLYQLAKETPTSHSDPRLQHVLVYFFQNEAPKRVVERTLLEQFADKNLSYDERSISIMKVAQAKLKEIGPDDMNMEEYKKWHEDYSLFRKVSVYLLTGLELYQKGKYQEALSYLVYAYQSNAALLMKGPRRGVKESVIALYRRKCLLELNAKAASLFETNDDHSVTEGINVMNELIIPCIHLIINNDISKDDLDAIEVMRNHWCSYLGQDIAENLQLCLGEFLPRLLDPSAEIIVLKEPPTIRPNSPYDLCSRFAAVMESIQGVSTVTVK
# In short: as §1
smiles,measurement,setting,value
O=C(CCl)N1CCN(C(=O)N2CCCCC2)CC1,log2 ratio of Biotin-Ahx-Ub-VS probe labelling,USP19,-0.943
same,log2 ratio of Biotin-Ahx-Ub-VS probe labelling,USP22,-0.465
same,log2 ratio of Biotin-Ahx-Ub-VS probe labelling,USP24,-1.28 (active)
same,log2 ratio of Biotin-Ahx-Ub-VS probe labelling,USP25,-1.09 (active)
same,log2 ratio of Biotin-Ahx-Ub-VS probe labelling,USP28,-1.23 (active)
